Here are results for 38 molecules from PubChem BioAssay (EPA / NIEHS).

Where “and” joins values, the source holds several entries; their conditions need not be identical. Identical values can stand only once. Records with an inconclusive call do not appear. More than one record can exist for a structure, and the calls need not agree. Calls of active or inactive are those of the source. How the source made its calls: active means hit-call score of the fitted dose curve at least 0.9, where 1 is the maximum; inconclusive means response in the unintended direction; inactive means score below 0.9.

A short description of the assay: TOX21_p53_BLA_p2_viability: Viability Assessment in the Tox21 HCT-116 p53 Agonism Beta-lactamase Assay, Phase 2 (AID 2283591).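 Further: compound exposure lasted 16 h at 37 °C; actives lower the ATP signal meaning cytotoxicity.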 From the text:
TOX21_p53_BLA_p2 is a cell-based, single-readout assay that uses HCT116, a human intestinal cell line, […] in a 1536-well plate.TOX21_p53_BLA_p2_viability is an assay readout measuring cellular ATP content and detected with CellTiter-Glo Luciferase-coupled ATP quantitation.TOX21_p53_BLA_p2_viability used a type of viability reporter where loss-of-signal activity can be used to understand changes in the cell viability. Furthermore, this assay endpoint can be referred to as a secondary readout, because this assay has produced multiple assay endpoints where this one serves a viability function. To generalize the intended target to other relatable targets, this assay endpoint is annotated to the cell cycle intended target family, where the subfamily is cytotoxicity.
Thawing Method: Place 14 mL of pre-warmed thaw medium into a 15 mL of conical tub. Remove the vial of cells to be thawed from liquid nitrogen and thaw rapidly by placing at 37C in a water bath with gentle agitation for 1-2 minutes. Decontaminate the vial by wiping with 70% ethanol before opening in a biological safety cabinet. Transfer the vial contents drop-wise into 14 mL of thaw medium in a sterile 15-mL conical tub. Centrifuge cells at 900 rpm for 4 minutes and resuspend in thaw medium. Transfer contents to the T75 tissue culture flask containing Thaw Medium and place flask in a humidified 37C/5% CO2 incubator. Switch to growth medium at first passage.Propagation Method: Aspirate medium, rinse once in DPBS, add 0.25% Trypsin/EDTA and swirl to coat the cell evenly. Add an equal volume of Growth Medium to inactivate Trypsin after 2-3 minutes incubation at 37C. Centrifuge cells at 900 rpm for 4 minutes and resuspend in growth medium. Cell should be passage or fed at least twice a week.Assay Protocol: Harvest cells from culture in growth medium and resuspend in assay medium. 2.2 Dispense 4000 cells/5 uL/well into 1536-well black/clear bottom plates using a Multidrop dispenser. After the cells were incubated at 37C for 5 hours, 23 nL of compounds dissolved in DMSO were transferred to the assay plate by a PinTool resulting in a 217-fold dilution. Incubate the plates for 16 hours at 37C, 5% CO2. Add 1 uL of 6X LiveBLAzer FRET B/G (CCF4-AM) Substrate Mixture to each well using a BioRAPTR dispenser and incubate the plates at room temperature for 2 hours. Measure fluorescence intensity at 460 and 530 nm emission and 405 nm excitation by an Envision detector. Data is expressed as the ratio of 460nm/530nm emissions. Add 4 uL of Cell-titer Glo to each well using BioRAPTR and incubate the plates at room temperature for […]. For cell viability readout that measures cytotoxicity, 4 ul/well of CellTiter-Glo reagent was added into the assay plates using a Flying Reagent Dispenser. After 30 min incubation at room temperature, the luminescence intensity in the plates was measured using a ViewLux plate reader.
In the case of `O=[N+]([O-])c1ccc(O)c([N+](=O)[O-])c1`, the outcome was inactive.

For `CC(C)(OO)c1ccccc1`, the molecule was called inactive.

In the case of `CCCCCCCCCCCCCCCC[n+]1ccccc1`, the outcome was inactive; the half-maximal activity concentration (AC50) – broadly, the midpoint of the concentration-response curve, whichever way the signal moves – is 48.8 µM (active) and 69.6 µM (active).

Regarding `O=C(OC1CCCCC1)c1ccccc1C(=O)OC1CCCCC1`, the call was inactive.

With `CCC(C)c1cccc(C(C)CC)c1O` (stereo not given), the molecule was classed as inactive.

For `O=S(=O)(c1ccc(Cl)cc1)c1ccc(Cl)cc1`, the molecule was called inactive.

On to `CC(C)(C)c1cc(O)ccc1O`, for which the molecule was called inactive.

Consider `CC(=O)OC(c1ccccc1)C(Cl)(Cl)Cl` (stereo not given), for which the result was inactive.

Turning to `CC(C)(c1ccccc1)c1ccc(O)c(C(C)(C)c2ccccc2)c1`, the AC50 was 11.4 µM (active) and 20.3 µM (active).

In the case of `COP(=S)(OC)Oc1cc(Cl)c(Cl)cc1Cl`, the molecule was classed as inactive.

With `C=C(C)C(=O)[O][Sn]([CH2]CCC)([CH2]CCC)[CH2]CCC`, the AC50 is 1.88 µM (active).

In the case of `O=C/C=C/c1ccccc1`, the molecule was called inactive.

With `ClCc1cccnc1`, the result was inactive.

Turning to `CCOP(=S)(OCC)Oc1nc(Cl)c(Cl)cc1Cl`, the call was inactive.

As to `CCC[CH2][Sn]([CH2]CCC)([CH2]CCC)[O]C(=O)c1ccccc1`, the concentration at half-maximal activity (AC50) is 0.93 µM (active).

As to `Nc1cccc(Cl)c1`, the molecule was called inactive.

Regarding `c1cc[c]([Hg][c]2ccccc2)cc1`, the molecule was classed as inactive.

As for `O=C1C2(Cl)C3(Cl)C4(Cl)C(Cl)(Cl)C5(Cl)C3(Cl)C1(Cl)C5(Cl)C24Cl` (stereo not given), the AC50 is 73.9 µM (active) and 73.7 µM (active).

As for `N#CN=C(N)N`, the call was inactive.

With `COc1cc(-c2ccc(N)c(OC)c2)ccc1N`, the outcome was inactive.

For the molecule `CC(=O)[O][Hg][c]1ccccc1`, the AC50 is 2.74 µM (active) and 2.65 µM (active) and 3.55 µM (active).

As for `C1CCC(NC2CCCCC2)CC1`, the molecule was classed as inactive.

As to `ClCCBr`, the result was inactive.

For `COP(=S)(OC)Oc1ccc(S(=O)(=O)N(C)C)cc1`, the outcome was inactive.

As for `CC(C)C1CCC(Cc2ccc(Cl)cc2)C1(O)Cn1cncn1` (stereo not given), the AC50 was 53.1 µM (active).

For `Clc1ccc(COC(Cn2ccnc2)c2ccc(Cl)cc2Cl)cc1` (stereo not given), the AC50 was 64.8 µM (active) and 73 µM (active) and 33.7 µM (active).

In the case of `CCNc1nc(NC(C)(C)C)nc(SC)n1`, the molecule was classed as inactive.

For the molecule `CC(C)(C)CC(C)(C)c1ccc(O)cc1`, the half-maximal activity concentration (AC50) was 64.5 µM (active) and 42.4 µM (active).

In the case of `CC(C)OC(=S)S`, the result was inactive.

Regarding `COP(=S)(OC)Oc1cc(Cl)c(Br)cc1Cl`, the outcome was inactive.

On to `O=C(CCl)CCl`, for which the molecule was called inactive.

`COc1cccc(C=O)c1`: the result was inactive.

In the case of `O=C(O)C(Cl)(Cl)Cl`, the molecule was called inactive.

For the molecule `ClCc1ccccn1`, the molecule was classed as inactive.

For the molecule `CC(C)(c1ccc(OCC2CO2)cc1)c1ccc(OCC2CO2)cc1` (stereo not given), the call was inactive and the AC50 is 68.3 µM (active).

Turning to `COP(=S)(OC)Oc1c(Cl)cc(C)cc1Cl`, the result was inactive.

For the molecule `NNC(=S)NN`, the result was inactive.

On to `CCOC(=O)/C=C(C)/C=C/C[C@@H](C)CCCC(C)C`, for which the molecule was classed as inactive.
